Results on 13 molecules are retold here after publication PMC12136788.

Over roughly 24,000 sequences, “enrichment r” has its median near 0.99; the highest 2% begin near 3.7. This is one part of a sample in which the highest values are shown more often than they occur.

B1: 31895827_31897285_3242_CDS_ENSMUSG00000042323_ENSMUST00000112095|mouse|control|control (ssRNA)
RNA: GGGAGUUCUACAGUCCGACGAUCCCAACAGCCGUACAACCAUUUUUCACCAGCUGAAUCCUCCCACAGUCUCUCAAUACACACUAUAUGUGGUUGUAGAUUGGCCUCCGCAGGUUCAACAUAGACAUAAUCUCCGACAUGAUACAACAGAGGAUUGAGCAUCA
B2: chr14:76906223:76906224:+_ENSMUSG00000022010_ENSMUST00000022587|mus_mus|FALSE|FALSE (ssRNA)
RNA: GGGAGUUCUACAGUCCGACGAUCCACUUCCUCCCUCACCGCAUACAUCAAAUGGCUUUUCACCAGAUCCAUAGCUUGCUCUAUUUUGUUGUCGAUAGCUACCACACUUGCACCAGAGCUAUUGUCAAGUCUCACGGAAGCGUUCAACAGAGGAUUGAGCAUCA
B3: 55618536_55618656_2401_CDS_ENSG00000126787_ENST00000247191|human|control|control (ssRNA)
RNA: GGGAGUUCUACAGUCCGACGAUCAACAUCUGAAAUUCCUUCUUUUUUGUUAGUAUUAAUAUCAUCUGCUACUCCACCAGCAAGAAGAGGCAAACUCAUUCUCUCACUGGAUAAACAAUCCACCUUCAAGUCUGUCUUAUUUACCAACAGAGGAUUGAGCAUCA
B4: chr5:143665338:143665339:-_ENSMUSG00000029580_ENSMUST00000100497|mus_hu|FALSE|FALSE (ssRNA)
RNA: GGGAGUUCUACAGUCCGACGAUCCACCUUCACCGUUCCAGUUUUUAAAUCCUGAGUCAAGCCAAAAAAAAAAAAAAAACCAAAACAAAACAAAAAAAACAAAUAAAGCCAUGCCAAUCUCAUCUUGUUUUCUGCGCAAGUUAGCAACAGAGGAUUGAGCAUCA
B5: 39249924_39250044_1625_CDS_ENSG00000115904_ENST00000402219|human|control|control (ssRNA)
RNA: GGGAGUUCUACAGUCCGACGAUCACUCCGGUACUGUAAAGAUAUCAAUGCUGCCAUCCAAUUGUUUUUCUCUUCAGCUGACUUGGCAGAAAAUAUAACACUAUUUUCAUCUUUUAAAAUUAUUUCAAAAGCAUGCUUGUAUUCCAACAGAGGAUUGAGCAUCA
B6: chr1:109605425:109605426:-_ENSG00000197780_ENST00000461096|hu_mus|FALSE|FALSE (ssRNA)
RNA: GGGAGUUCUACAGUCCGACGAUCUUUAAUCAACUCUCCGUUCUCACAAUUAAAGUACUUACAUUUCCGUCACUAGAGCACAGCCAGAAACACCUGGGCUGGCAUCGGCUCUUUAAGCCCUGCCGUUCCCACUACUGAGGCAUUCAACAGAGGAUUGAGCAUCA
B7: chr14:76904430:76904431:+_ENSMUSG00000022010_ENSMUST00000022587|mus_mus|mus_mus_mus_hu_True|58_108 (ssRNA)
RNA: GGGAGUUCUACAGUCCGACGAUCUGCUGGAAAAAAAACCCUCGUGGAAAAAAAGAGGGAACACCAGCAGCCUUGUACAAACUAGAUAAAAUCUUCUGGCUUUCCGCAGCCCAGGGAGAAACAGAAAACGGCAGCCCUAAUUUACAACAGAGGAUUGAGCAUCA
B8: chr1:71529667:71529668:-_ENSG00000132485_ENST00000254821|hu_hu|FALSE|FALSE (ssRNA)
RNA: GGGAGUUCUACAGUCCGACGAUCUUGUCACUGGAAAUACUGUUAAGAGAAACCUUUUUAUUUUUUAAACCAGAAAACAAACUAAAGCUCAUGUGACCAGAUUUUAAUUUUGAGAAAUAAACUCCAAAAGCAUUUUAAGCCAUACAACAGAGGAUUGAGCAUCA
B9: chr2:32530853:32530854:+_ENSG00000119820_ENST00000437765|hu_mus|FALSE|FALSE (ssRNA)
RNA: GGGAGUUCUACAGUCCGACGAUCUUCAGAAUUCUGACCAAAAAAAAGAAAAAAAAAUCCCAGAUAACUGCAAUUACUUAAAUACAAAAAAUAUUGUUUUAAAAAGACUUUAAGCCUGCCUCUCUAUCUGGAAUGUAUAAAAUUCAACAGAGGAUUGAGCAUCA
B10: chr3:124025330:124025331:+_ENSMUSG00000044528_ENSMUST00000058994|mus_mus|FALSE|FALSE (ssRNA)
RNA: GGGAGUUCUACAGUCCGACGAUCGUUUAAUCUUAAUUCCCACCACCACUCAUACCGCUGCCAACCCUUAAAAACACAUUAGACAAUAACAAUAGCAAUAUUUAAAAAAGCACGACCCGUUCUGAAAAACAGAAACUCUCUAGCCAACAGAGGAUUGAGCAUCA
B11: 77377103_77377223_5427_3pUTR_ENSG00000048649_ENST00000308488|human|control|control (ssRNA)
RNA: GGGAGUUCUACAGUCCGACGAUCUACAGUCCACCCAGGCCUUAAGAAAGACCACAUUCAUUUCACUAAUAACUCUCCAUCAGACACAAUAUAUUUGAGGCCACCUUAUUACCACUGCAUAAAGCUUAUUUAAAAAAAUUUGUUCAACAGAGGAUUGAGCAUCA
B12: chr9:108650075:108650076:+_ENSMUSG00000032601_ENSMUST00000035220|mus_mus|FALSE|FALSE (ssRNA)
RNA: GGGAGUUCUACAGUCCGACGAUCAGCAAUUUGUUUAUGUAAACAGCACAGAGGUUAAACAAAACAAAACAAAACAAAAACCUACUAAAUACAAACAACAAAAACCCUAACCCAGAUAACCUUUCCUGGCUACUACUGGAAAGACAACAGAGGAUUGAGCAUCA
B13: 24817595_24818005_4380_CDS_ENSG00000090905_ENST00000315183|human|control|control (ssRNA)
RNA: GGGAGUUCUACAGUCCGACGAUCCUGAUGGAGUGGCUGCUGCUGAGAUGGUGGAGUCUGCUGCUUCACCAACAGGUUUGGAUCAAGUUGACGAGAUUGUUGCAUCAUUUGCUGCUGCACACUAAGAGGUCGACCCUGCUGGUCCAACAGAGGAUUGAGCAUCA

This assay addresses T1, UNK ZnF1-3 (human, UniProt Q9C0B0 31-174).
T1 sequence: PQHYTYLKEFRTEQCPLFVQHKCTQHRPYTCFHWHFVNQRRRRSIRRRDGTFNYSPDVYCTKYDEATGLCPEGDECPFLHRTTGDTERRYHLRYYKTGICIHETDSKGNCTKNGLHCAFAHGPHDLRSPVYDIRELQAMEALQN
Briefly: nsRBNS (natural sequence RNA bind-n-seq); RBNS binding buffer (assumed for nsRBNS): 25 mM Tris pH 7.5, 150 mM KCl, 3 mM MgCl2, 0.01% Triton X-100, 500 ug/ml BSA, 20 U/ml SUPERase-In, 4 C; UNK is unkempt and MSI1 is Musashi-1; names of the RNAs are library labels; protein concentration not given here; high values mean tight binding.
As to B1, the binding signal is 1.01 enrichment R. The molecule B2 registered a binding signal of 1.04 enrichment R. B3 displayed a binding signal of 1.29 enrichment R. Molecule B4 showed a binding signal of 2.75 enrichment R. The figure for B5 is 1.14 enrichment R; for B6 it is 0.922 enrichment R; for B7 it is 2 enrichment R. With B8, the binding signal was 1.66 enrichment R. With B9, the binding signal came to 4.78 enrichment R. Consider B10, for which the binding signal was found to be 4.17 enrichment R.

The molecule B11 displayed a binding signal of 3.78 enrichment R. Molecule B12 yielded a binding signal of 4.03 enrichment R. In turn, B13 gave a binding signal of 0.736 enrichment R.
